Assay [1] relates to HeLa. Kind of assay: Primary qHTS to identify gynecologic anti-cancer compounds using libraries of approved drugs and bioactive compounds (AID 1345084). Note: nearly all actives have a fitted effect of over 55% in size. The following applies: Gynecologic cancer cell panel viability, ATPlite luminescence, 48 h; series mostly up to 57.5 µM. The method in brief:
(§1)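 Five-concentration response, 48 h; readout is ATP-driven luciferase luminescence.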

Assay [2] relates to Hek293T. The description is as above. The following applies: Gynecologic cancer cell panel viability, ATPlite luminescence, 48 h, control line for the selectivity index; series mostly up to 57.5 µM. The procedure, abridged:
as §1

In assay [3] the test system is JEG-3. The assay is described as above. The following applies: Gynecologic cancer cell panel viability, ATPlite luminescence, 48 h; series mostly up to 57.5 µM. The procedure, abridged: as §1
Assay [4] has as its system OV90. The description is as above. The following applies: Gynecologic cancer cell panel viability, ATPlite luminescence, 48 h; series mostly up to 57.5 µM. The procedure, abridged:
as §1

The subject of assay [5] is PA-1. The assay is described as above. Conditions: Gynecologic cancer cell panel viability, ATPlite luminescence, 48 h; series mostly up to 57.5 µM. The procedure, abridged:
as §1

The test system of assay [6] is Tov-21-G. The description is as above. The following applies: Gynecologic cancer cell panel viability, ATPlite luminescence, 48 h; series mostly up to 57.5 µM. The method in brief: as §1
In assay [7] the test system is Tov112D. Described as above. The following applies: Gynecologic cancer cell panel viability, ATPlite luminescence, 48 h; series mostly up to 57.5 µM. The method in brief:
as §1

Assay [8] can be described thus: Drug repurposing screens with cells derived from glioblastoma tumor samples (AID 1345199). Note: nearly all actives have a fitted effect of over 40% in size. Conditions: GBM patient neurospheres viability, ATP luminescence, 48 h. The method in brief:
(§2)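 Four patient lines of CD133+ GBM neurospheres were screened at several concentrations; hits were retested in those lines plus three slower-growing GBM lines, using 48-hour treatment and ATP-based viability.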

Assay [9] has as its system astro. Described as above. Conditions: viability, ATP luminescence, 48 h; series mostly up to 45.9 µM. The procedure, abridged:
as §2

For assay [10], the system named is SKOV3. Kind of assay: Primary qHTS to identify gynecologic anti-cancer compounds using libraries of approved drugs and bioactive compounds (AID 1345084). Note: nearly all actives have a fitted effect of over 55% in size. The following applies: Gynecologic cancer cell panel viability, ATPlite luminescence, 48 h; series mostly up to 57.5 µM. The method in brief:
as §1

Where [11] appears, read: at 45.9 µM (top of the series), tumour line B.
The mark [12] stands for this setting: at 45.9 µM (top of the series), tumour line D.
[13] abbreviates: at 46 µM (top of the series), tumour line A.
Setting [14] is: at 46.1 µM (top of the series), tumour line C.

Among the data in PubChem BioAssay (NCATS) are Potency and activity, negative = cell killing values, retold here.

SMILES strings stand for the structures. Records with an inconclusive call do not appear. Some compounds were tested as several samples or in several runs, with calls that do not always agree. Calls of active or inactive are those of the source. Calls come from the whole dose curve; as a rule, active = well fitted curve in the direction sought with a large enough effect; inconclusive = small, poorly fitted or top-dose-only effect, or another doubt; inactive = no such curve, though single readings can be large; an effect the other way counts as inactive or inconclusive.
% is set by controls: 0 for no effect and ±100 for the full control effect; potency is the fitted concentration of half-maximal effect.

`CCCCCCCCCCCCCCCC(=O)NCCO`: the Potency entry in assay [1], in assay [2], in [3], in assay [4], in assay [5] and in assay [6] was “inactive” each time. Moreover, the Potency entry in [7] and in assay [9] was “inactive” each time. Also, the activity, negative = cell killing is 0.41% (inactive) in assay [8] (setting [11]), -8.68% (inactive) in assay [8] (setting [12]), -19.5% (inactive) in assay [8] (setting [13]) and -10.8% (inactive) in [8] (setting [14]).
Turning to `C=Cc1c(C)c2cc3[nH]c(cc4nc(cc5nc(cc1[nH]2)C(C)=C5CCC(=O)O)C(CCC(=O)O)=C4C)c(C)c3C=C`, the Potency result in assay [1], in assay [2], in [3], in assay [4], in assay [5] and in [6] was “inactive” throughout. In addition, the Potency result in [7] and in assay [9] was “inactive” throughout. Also, the activity, negative = cell killing is -11.3% (inactive) in assay [8] (setting [11]), -20.2% (inactive) in [8] (setting [12]), -14% (inactive) in [8] (setting [13]) and -7.06% (inactive) in assay [8] (setting [14]).
As to `C[C@]12C[C@H](O)[C@H]3[C@@H](CCC4=CC(=O)CC[C@@]43C)[C@@H]1CC[C@@H]2C(=O)CO`, the Potency in assay [1] is 20 µM (active). Further, the Potency entry in [2], in assay [3], in assay [4], in assay [5], in assay [10] and in [6] was “inactive” in each case. Further, the Potency entry in assay [7] and in assay [9] was “inactive” in each case. Further, the activity, negative = cell killing in [8] (setting [11]) is -17.6% (inactive); in assay [8] (setting [12]), -22.1% (inactive).
Regarding `COc1ccc2cc1Oc1ccc(cc1)C[C@H]1c3c(cc4c(c3Oc3cc5c(cc3OC)CCN(C)[C@@H]5C2)OCO4)CCN1C`, the Potency result in [1], in assay [2], in assay [3], in [6] and in [7] was “inactive” throughout. Also, the Potency in assay [4] was 10 µM (active) and inactive; in [5], 28.2 µM (active).
On to `CCOC(CN1CCN(CC(C)C(=O)c2ccccc2)CC1)c1ccccc1` (configuration not stated), for which the Potency entry in assay [1], in assay [2], in assay [3], in assay [4], in assay [5] and in [10] was “inactive” in each case. Besides, the Potency result in assay [6], in [7] and in [9] was “inactive” in each case. Besides, the activity, negative = cell killing in assay [8] (setting [11]) was -10.2% (inactive). Besides, the Potency in assay [8] (tumour line A) is 12.6 µM (active).
`O=C(O)c1ccccn1`: the Potency entry in assay [1], in assay [2], in [3], in [4], in [5] and in assay [6] was “inactive” each time. The Potency entry in assay [7] and in [9] was “inactive” in each case. For the same compound, the activity, negative = cell killing is -12% (inactive) in assay [8] (setting [11]), -3.68% (inactive) in assay [8] (setting [12]), -22.3% (inactive) in assay [8] (setting [13]) and 1.95% (inactive) in [8] (setting [14]).
With `CC12CCC(CC1)C(C)(C)O2`, the Potency result in [1], in [2], in assay [3], in assay [4], in assay [5] and in assay [10] was “inactive” throughout. Also, the Potency result in [6], in assay [7] and in [9] was “inactive” in each case. The activity, negative = cell killing in assay [8] (setting [11]) was -7.94% (inactive); in assay [8] (setting [12]), 5.35% (inactive); in [8] (setting [14]), -12.5% (inactive).
Consider `COC(=O)[C@H]1[C@H]2C[C@@H]3c4[nH]c5cc(OC)ccc5c4CCN3C[C@H]2C[C@@H](OC(=O)COc2ccc(OC)cc2)[C@@H]1OC`, for which the Potency entry in [1], in assay [2], in assay [3], in assay [4], in [5] and in [10] was “inactive” each time. Also, the Potency entry in [6], in assay [7] and in [9] was “inactive” each time. Also, in [8] (setting [11]), the activity, negative = cell killing is -20.4% (inactive). In addition, the Potency in assay [8] (tumour line A) was 11.2 µM (active).
`Nc1ccc(S(=O)(=O)Nc2nccs2)cc1`: the Potency entry in assay [1], in assay [2], in [3], in assay [4], in assay [5] and in assay [6] was “inactive” in each case. The Potency entry in assay [7] and in assay [9] was “inactive” throughout. In addition, the activity, negative = cell killing in assay [8] (setting [11]) was -4.74% (inactive); in [8] (setting [12]), -5.75% (inactive); in assay [8] (setting [13]), -21.1% (inactive); in assay [8] (setting [14]), -7.84% (inactive).
With `Cc1cc2nc3c(=O)[nH]c(=O)nc-3n(C[C@H](O)[C@H](O)[C@H](O)CO)c2cc1C`, the Potency entry in [1], in assay [2], in assay [3], in assay [4], in assay [5] and in assay [10] was “inactive” in each case. The Potency entry in assay [6], in [7] and in assay [9] was “inactive” in each case.
Regarding `CNC(=O)Oc1ccc2c(c1)[C@]1(C)CCN(C)[C@@H]1N2C`, the Potency entry in [1], in assay [2], in [3], in assay [4], in assay [5] and in assay [10] was “inactive” throughout. Further, the Potency entry in assay [6], in assay [7] and in [9] was “inactive” throughout.
As to `CCN(CC)C(C)CN1c2ccccc2Sc2ccccc21` (configuration not stated), the Potency result in assay [1], in [2], in assay [3], in assay [4], in assay [5] and in assay [10] was “inactive” in each case. The Potency result in assay [6], in assay [7] and in assay [9] was “inactive” throughout. Moreover, the activity, negative = cell killing is -5.52% (inactive) in [8] (at 20 µM (top of the series), tumour line C) and -16.2% (inactive) in assay [8] (at 21.2 µM (top of the series), tumour line B). The Potency in [8] (tumour line A) was 10 µM (active).
For the compound `Nc1ccc(S(=O)(=O)Nc2ccc(Cl)nn2)cc1`, the Potency result in assay [1], in assay [2], in [3], in assay [4], in assay [5] and in [10] was “inactive” each time. Moreover, the Potency entry in assay [6], in assay [7] and in assay [9] was “inactive” in each case.
As for `C[C@H]1O[C@@H](n2cc(F)c(=O)[nH]c2=O)[C@H](O)[C@@H]1O`, the Potency result in assay [1], in assay [2], in assay [3], in assay [4], in assay [5] and in [10] was “inactive” in each case. For the same compound, the Potency entry in [7] and in [9] was “inactive” in each case. For the same compound, the activity, negative = cell killing was -19.9% (inactive) in assay [8] (setting [11]), -17.4% (inactive) in assay [8] (setting [12]), -26.5% (inactive) in assay [8] (setting [13]) and 3.86% (inactive) in assay [8] (setting [14]).
In the case of `CC/C=C(\C(=O)N[C@@H]1C(=O)N2C(C(=O)OCOC(=O)C(C)(C)C)=C(COC(N)=O)CS[C@H]12)c1csc(N)n1`, the Potency result in assay [1], in assay [2], in [3], in assay [4], in assay [5] and in [10] was “inactive” throughout. Further, the Potency entry in assay [6], in [7] and in [9] was “inactive” in each case.
As for `[O-][n+]1cccc(CO)c1`, the Potency entry in [1], in assay [2], in assay [3], in assay [4], in assay [5] and in assay [6] was “inactive” in each case. Also, the Potency entry in assay [7] and in assay [9] was “inactive” each time. Besides, the activity, negative = cell killing was -6.72% (inactive) in [8] (setting [11]), -10.2% (inactive) in assay [8] (setting [12]), -20.8% (inactive) in assay [8] (setting [13]) and -13.8% (inactive) in assay [8] (setting [14]).
